{"source": "PubChem BioAssay AID624351", "about": "(Southern Research Specialized Biocontainment Screening …, 2012)", "note": "Several values for one entry are separate records, joined by “and”; a condition that tells them apart may be missing. Equal values may be shown once. About 1,400 (58%) of roughly 2,400 compounds were called active.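 The calls were made as follows: active = inhibition of 30% or more at any tested dose; inconclusive = primary hits over the limit that were never retested; inactive = the rest.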 So high a share suggests a set chosen from earlier hits. Some of the results follow.", "data": [{"test": "coupled detection enzyme interference, dose response, artefact control for MgcRacGAP inhibitor project, biochemical, coupled enzyme counter-screen (AID 624351);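 also: signal is the ADP detection kit reading of free GDP without any GAP enzyme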;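 as to inhibition: 0% = median positive control wells and 100% = median negative control wells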", "conditions": "ADP Hunter coupled enzyme counter-screen, fluorescence, no MgcRacGAP; series mostly up to 80 µM; inhibition: at the top concentration", "values": [{"molecule": "COc1cc(/C=C/c2nc3ccccc3c(=O)n2-c2ccccc2O)ccc1O", "IC50": "38.1 µM (active)"}, {"molecule": "Cc1cc(N(C)C)ccc1N=Nc1ccc(N)cc1", "IC50": "33.7 µM (active)"}, {"molecule": "CSc1ccc(CN2CCN(Cc3ccccc3Cl)CC2)cc1", "inhibition": "23.1% (inactive)"}, {"molecule": "CNC(=O)Oc1ccc(-c2cn3cc(C)ccc3n2)cc1", "IC50": "37.7 µM (active)"}, {"molecule": "O=C1NC(=O)N(c2ccccc2)C(=O)/C1=C/c1coc2ccc(O)cc2c1=O", "inhibition": "7.15% (inactive)"}, {"molecule": "Cc1cc(-c2ccc(N)c(C)c2)ccc1N", "IC50": "14.2 µM (active)"}, {"molecule": "Cc1cc(/C=C2\\C(=O)NC(=O)N(c3ccc(Br)cc3)C2=O)c(C)n1-c1cc(C(=O)O)cc(C(=O)O)c1", "inhibition": "-1.86% (inactive)"}, {"molecule": "COc1ccc(OC)c(N2C(=O)NC(=O)/C(=C/c3ccc([N+](=O)[O-])s3)C2=O)c1", "inhibition": "4.62% (inactive)"}, {"molecule": "CN(C)c1ccc(/C=C/C=C/c2sc3ccccc3[n+]2C)cc1", "IC50": "70.2 µM (active)"}, {"molecule": "COc1ccccc1N1CCN(Cc2cccc(Br)c2)CC1", "inhibition": "15.7% (inactive)"}, {"molecule": "Nc1ccc(N=Nc2ccc(N)cc2)cc1", "IC50": "20.5 µM (active)"}, {"molecule": "O=C(Cc1ccccc1)N1CCN(Cc2ccc(F)cc2)CC1", "inhibition": "18.8% (inactive)"}, {"molecule": "O=C(NC1CCCCC1)Oc1cc2oc(=O)sc2cc1Cl", "inhibition": "6.33% (inactive)"}, {"molecule": "O=C(O)CCn1cc(C=C2C(=O)NC(=S)NC2=O)c(-c2ccccc2)n1", "inhibition": "-0.34% (inactive)"}, {"molecule": "CN(C)c1ccc(/C=C2/C(=O)NC(=O)N(Cc3ccco3)C2=O)cc1", "inhibition": "-2.93% (inactive)"}, {"molecule": "COc1cc(N2CCOCC2)ccc1/C=C1\\C(=O)NC(=O)N(Cc2ccc3c(c2)OCO3)C1=O", "inhibition": "4.02% (inactive)"}, {"molecule": "Nc1ccc2c3c(cccc13)-c1ccccc1-2", "IC50": "55.5 µM (active)"}, {"molecule": "Cc1cc(/C=C2\\C(=O)NC(=O)N(c3ccccc3F)C2=O)c(C)n1-c1cc(C(=O)O)cc(C(=O)O)c1", "inhibition": "-1.62% (inactive)"}, {"molecule": "COc1ccc(/C=C2\\C(=O)NC(=S)N(C)C2=O)cc1C", "inhibition": "6.6% (inactive)"}, {"molecule": "O=C1NC(=O)C(=Cc2coc3ccc(O)cc3c2=O)C(=O)N1", "inhibition": "6.5% (inactive)"}, {"molecule": "COc1ccccc1-n1c(O)c(/C=C2\\C=Nc3ccccc32)c(=O)[nH]c1=O", "inhibition": "-3.18% (inactive)"}, {"molecule": "Cc1ccc(OCC(=O)N2CCN(CC3CC4C=CC3C4)CC2)cc1", "note": "(centres undefined)", "inhibition": "4.58% (inactive)"}, {"molecule": "COc1ccc(CNCCc2ccc(Cl)cc2)c(OC)c1OC", "inhibition": "15.8% (inactive)"}, {"molecule": "O=C(O)Cn1cc(/C=C2\\C(=O)NC(=O)N(c3ccc(Cl)cc3)C2=O)c2ccccc21", "inhibition": "0.89% (inactive)"}, {"molecule": "COc1cc(OC)c(OC)cc1/C=C1\\C(=O)NC(=O)N(Cc2ccccc2)C1=O", "inhibition": "6.49% (inactive)"}, {"molecule": "NCCc1cc(O)c(O)cc1O", "inhibition": "-8.6% [at 5 µM] (inactive) and -17.1% [at 5 µM] (inactive)"}, {"molecule": "COc1ccc(/C=C2/C(=O)NC(=O)N(c3ccc(C)c(C)c3)C2=O)cc1CN1C(=O)c2ccccc2C1=O", "inhibition": "3.7% (inactive)"}, {"molecule": "Cc1ccc(CN2CCN(Cc3ccccc3F)CC2)cc1", "inhibition": "25.6% (inactive)"}, {"molecule": "CCN1CCN(c2ccc(N)c(C)c2)CC1", "IC50": "45.2 µM (active)"}]}]}
